Measurements taken from article PMC7862700, “An all-to-all approach to the identification of sequence-specific readers for epigenetic DNA modifications on cytosine”.

What was measured:
Assay in all cases: DAPPL (digital affinity profiling via proximity ligation, sequencing); 10 mM Tris-HCl pH 7.5, 50 mM NaCl, 1 mM DTT, 4% glycerol, room temperature, 30 min; GST-TFs on glutathione beads, 16-mer random dsDNA library, 0.1% formaldehyde crosslink after washing; high values mean tight binding
FLI1 = target: T1, FLI1 (Homo sapiens, UniProt Q01543 1-452); settings: protein: recombinant; tags: N-terminal GST; dsDNA, one strand shown
T1 sequence: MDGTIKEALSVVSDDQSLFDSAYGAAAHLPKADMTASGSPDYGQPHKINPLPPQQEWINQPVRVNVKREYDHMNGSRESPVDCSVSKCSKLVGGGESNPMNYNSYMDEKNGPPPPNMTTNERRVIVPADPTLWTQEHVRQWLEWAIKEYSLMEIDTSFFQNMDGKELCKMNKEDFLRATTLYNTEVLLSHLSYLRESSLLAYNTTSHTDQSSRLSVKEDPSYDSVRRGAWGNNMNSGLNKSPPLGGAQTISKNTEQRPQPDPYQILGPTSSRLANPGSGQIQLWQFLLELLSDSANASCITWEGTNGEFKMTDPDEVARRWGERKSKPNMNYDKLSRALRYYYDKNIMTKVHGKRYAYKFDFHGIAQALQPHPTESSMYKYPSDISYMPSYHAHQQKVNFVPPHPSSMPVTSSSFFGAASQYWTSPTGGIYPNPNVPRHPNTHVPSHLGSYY
Summary of the method: (§1)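 Beads coated with glutathione captured GST-fused human transcription factors that had been expressed in yeast, and the factors were then given DNA barcodes and pooled with a tag-only sample. The pools were incubated with 200 nmole of a random double-stranded 16-mer DNA library in Tris/NaCl/DTT/glycerol buffer for 30 min at room temperature, washed, crosslinked with 0.1% formaldehyde and proximity-ligated with BsaI/T4 ligase at 37 °C for 1 h. PCR amplification and Illumina NextSeq500 sequencing came last. Binding signal is each hexamer's read frequency for a factor divided by its frequency for the tag-only sample.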

ELK1 = target: T2, ELK1 (Homo sapiens, UniProt P19419 1-428); settings: protein: recombinant; tags: N-terminal GST; dsDNA, one strand shown
T2 sequence: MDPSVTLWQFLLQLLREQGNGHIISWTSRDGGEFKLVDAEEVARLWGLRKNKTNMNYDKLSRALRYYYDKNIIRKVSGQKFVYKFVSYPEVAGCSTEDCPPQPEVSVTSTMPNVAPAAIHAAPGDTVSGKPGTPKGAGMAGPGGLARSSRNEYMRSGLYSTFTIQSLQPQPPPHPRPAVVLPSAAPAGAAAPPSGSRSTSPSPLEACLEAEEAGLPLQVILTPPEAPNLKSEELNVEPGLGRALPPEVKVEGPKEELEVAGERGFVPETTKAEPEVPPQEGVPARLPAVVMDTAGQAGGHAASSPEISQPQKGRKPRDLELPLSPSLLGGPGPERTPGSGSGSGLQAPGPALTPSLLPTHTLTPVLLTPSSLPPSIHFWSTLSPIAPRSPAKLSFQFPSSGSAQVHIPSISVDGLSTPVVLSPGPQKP
Summary of the method: as §1

GABPA = target: T3, GABPA (Homo sapiens, UniProt Q06546 1-454); settings: protein: recombinant; tags: N-terminal GST; dsDNA, one strand shown
T3 sequence: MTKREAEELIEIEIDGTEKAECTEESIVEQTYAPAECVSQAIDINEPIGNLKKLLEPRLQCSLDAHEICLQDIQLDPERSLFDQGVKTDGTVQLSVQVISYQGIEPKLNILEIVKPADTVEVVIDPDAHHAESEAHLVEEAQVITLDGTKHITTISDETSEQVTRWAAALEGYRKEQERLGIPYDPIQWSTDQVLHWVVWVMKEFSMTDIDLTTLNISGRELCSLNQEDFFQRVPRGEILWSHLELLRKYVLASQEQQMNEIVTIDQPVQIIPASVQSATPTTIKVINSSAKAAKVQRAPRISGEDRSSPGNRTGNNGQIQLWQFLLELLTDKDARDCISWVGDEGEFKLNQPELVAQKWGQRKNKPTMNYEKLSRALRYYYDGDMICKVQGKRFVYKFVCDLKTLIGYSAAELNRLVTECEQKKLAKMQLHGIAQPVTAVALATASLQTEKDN
Summary of the method: as §1

ERG = target: T4, ERG (Homo sapiens, UniProt P11308 1-479); settings: protein: recombinant; tags: N-terminal GST; dsDNA, one strand shown
T4 sequence: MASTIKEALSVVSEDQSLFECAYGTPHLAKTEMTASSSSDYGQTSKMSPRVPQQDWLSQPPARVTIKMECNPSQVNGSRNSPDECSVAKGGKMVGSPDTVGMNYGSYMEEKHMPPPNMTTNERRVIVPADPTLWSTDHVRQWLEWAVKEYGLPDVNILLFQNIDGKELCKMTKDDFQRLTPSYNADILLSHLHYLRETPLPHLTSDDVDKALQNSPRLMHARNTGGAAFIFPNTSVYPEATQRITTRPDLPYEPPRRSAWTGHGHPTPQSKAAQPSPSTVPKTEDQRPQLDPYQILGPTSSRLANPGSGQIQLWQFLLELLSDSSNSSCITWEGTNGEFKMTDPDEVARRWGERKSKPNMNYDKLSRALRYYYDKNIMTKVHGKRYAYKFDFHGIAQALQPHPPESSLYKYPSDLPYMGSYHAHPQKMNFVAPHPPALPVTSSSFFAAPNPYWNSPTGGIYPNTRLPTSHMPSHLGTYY
Summary of the method: as §1

ELF1 = ELF1 (Homo sapiens, UniProt P32519 1-619); settings: protein: recombinant; tags: N-terminal GST; dsDNA, one strand shown
Chain of ELF1 (P32519 whole entry): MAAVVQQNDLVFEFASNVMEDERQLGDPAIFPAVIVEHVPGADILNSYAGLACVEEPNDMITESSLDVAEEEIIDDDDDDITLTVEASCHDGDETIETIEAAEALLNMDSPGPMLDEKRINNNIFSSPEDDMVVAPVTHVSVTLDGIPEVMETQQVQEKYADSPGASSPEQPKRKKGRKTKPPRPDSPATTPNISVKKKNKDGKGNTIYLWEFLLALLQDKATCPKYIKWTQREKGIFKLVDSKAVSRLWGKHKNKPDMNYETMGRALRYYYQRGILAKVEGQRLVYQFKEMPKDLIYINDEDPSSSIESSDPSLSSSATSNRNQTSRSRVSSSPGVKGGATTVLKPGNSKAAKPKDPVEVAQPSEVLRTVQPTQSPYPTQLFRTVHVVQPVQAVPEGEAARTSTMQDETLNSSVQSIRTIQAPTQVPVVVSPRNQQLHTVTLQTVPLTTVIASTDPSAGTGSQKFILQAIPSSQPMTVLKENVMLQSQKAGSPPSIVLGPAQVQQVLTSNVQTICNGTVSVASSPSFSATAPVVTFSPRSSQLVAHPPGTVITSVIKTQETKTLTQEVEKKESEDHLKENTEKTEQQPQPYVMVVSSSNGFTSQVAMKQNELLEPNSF
Summary of the method: as §1

EHF = target: T5, EHF (Homo sapiens, UniProt Q9NZC4 1-300); settings: protein: recombinant; tags: N-terminal GST; dsDNA, one strand shown
T5 sequence: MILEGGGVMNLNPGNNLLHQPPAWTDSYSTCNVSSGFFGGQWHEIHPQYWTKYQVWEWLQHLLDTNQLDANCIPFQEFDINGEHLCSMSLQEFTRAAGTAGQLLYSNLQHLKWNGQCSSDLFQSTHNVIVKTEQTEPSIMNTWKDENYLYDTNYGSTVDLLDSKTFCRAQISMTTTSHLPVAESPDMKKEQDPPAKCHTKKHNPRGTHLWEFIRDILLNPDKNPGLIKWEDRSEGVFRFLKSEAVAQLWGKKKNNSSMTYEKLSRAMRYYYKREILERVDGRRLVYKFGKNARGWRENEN
Summary of the method: as §1

SPI1 = SPI1 (Homo sapiens, UniProt P17947 1-270); settings: protein: recombinant; tags: N-terminal GST; dsDNA, one strand shown
Summary of the method: as §1

SPIB = SPIB (Homo sapiens, UniProt Q01892 1-262); settings: protein: recombinant; tags: N-terminal GST; dsDNA, one strand shown
Chain of SPIB (Q01892 whole entry): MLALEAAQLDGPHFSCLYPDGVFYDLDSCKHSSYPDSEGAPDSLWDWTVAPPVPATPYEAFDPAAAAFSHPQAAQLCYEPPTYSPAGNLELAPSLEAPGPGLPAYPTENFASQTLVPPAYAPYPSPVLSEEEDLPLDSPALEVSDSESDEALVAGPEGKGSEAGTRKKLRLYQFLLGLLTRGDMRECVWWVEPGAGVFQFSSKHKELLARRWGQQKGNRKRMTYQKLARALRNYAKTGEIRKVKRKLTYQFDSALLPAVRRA
Summary of the method: as §1

ELK3 = target: T6, ELK3 (Homo sapiens, UniProt P41970 1-407); settings: protein: recombinant; tags: N-terminal GST; dsDNA, one strand shown
T6 sequence: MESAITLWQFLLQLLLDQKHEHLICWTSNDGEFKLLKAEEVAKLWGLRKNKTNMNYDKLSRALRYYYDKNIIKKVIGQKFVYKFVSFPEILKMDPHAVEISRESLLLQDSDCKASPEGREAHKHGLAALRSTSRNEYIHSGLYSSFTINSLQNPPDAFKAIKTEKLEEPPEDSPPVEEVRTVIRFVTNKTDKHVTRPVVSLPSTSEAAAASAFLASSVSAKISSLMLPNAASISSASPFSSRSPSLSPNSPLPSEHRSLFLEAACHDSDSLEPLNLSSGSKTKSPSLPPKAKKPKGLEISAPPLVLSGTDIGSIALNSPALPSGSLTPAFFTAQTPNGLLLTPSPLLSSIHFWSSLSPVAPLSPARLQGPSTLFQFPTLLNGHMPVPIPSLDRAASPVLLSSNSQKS
Summary of the method: as §1

FEV = target: T7, FEV (Homo sapiens, UniProt Q99581 1-238); settings: protein: recombinant; tags: N-terminal GST; dsDNA, one strand shown
T7 sequence: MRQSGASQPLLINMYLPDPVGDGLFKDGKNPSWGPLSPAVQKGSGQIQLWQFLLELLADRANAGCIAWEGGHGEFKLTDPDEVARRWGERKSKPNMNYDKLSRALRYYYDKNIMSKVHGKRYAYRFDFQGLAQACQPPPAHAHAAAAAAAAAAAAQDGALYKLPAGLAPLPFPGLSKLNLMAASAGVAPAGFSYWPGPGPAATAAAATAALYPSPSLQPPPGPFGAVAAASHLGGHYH
Summary of the method: as §1

ETV5 = ETV5 (Homo sapiens, UniProt P41161 1-510); settings: protein: recombinant; tags: N-terminal GST; dsDNA, one strand shown
Chain of ETV5 (P41161 whole entry): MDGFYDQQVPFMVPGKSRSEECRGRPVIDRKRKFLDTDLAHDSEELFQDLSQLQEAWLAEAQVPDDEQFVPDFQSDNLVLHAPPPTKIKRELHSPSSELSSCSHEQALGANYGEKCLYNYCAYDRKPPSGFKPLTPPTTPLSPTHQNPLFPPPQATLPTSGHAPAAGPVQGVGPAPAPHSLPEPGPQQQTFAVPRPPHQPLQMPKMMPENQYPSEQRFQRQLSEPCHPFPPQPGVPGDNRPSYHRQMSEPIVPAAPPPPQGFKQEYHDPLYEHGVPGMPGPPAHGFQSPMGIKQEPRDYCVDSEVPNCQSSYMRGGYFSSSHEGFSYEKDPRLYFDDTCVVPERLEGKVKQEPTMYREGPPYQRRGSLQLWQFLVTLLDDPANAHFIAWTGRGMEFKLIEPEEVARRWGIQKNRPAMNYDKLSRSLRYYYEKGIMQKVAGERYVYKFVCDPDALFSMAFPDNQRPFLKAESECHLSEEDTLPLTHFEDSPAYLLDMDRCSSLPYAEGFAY
Summary of the method: as §1

HSF1 = HSF1 (Homo sapiens, UniProt Q00613 1-529); settings: protein: recombinant; tags: N-terminal GST; chain copies: 3; dsDNA, one strand shown
Chain of HSF1 (Q00613 whole entry): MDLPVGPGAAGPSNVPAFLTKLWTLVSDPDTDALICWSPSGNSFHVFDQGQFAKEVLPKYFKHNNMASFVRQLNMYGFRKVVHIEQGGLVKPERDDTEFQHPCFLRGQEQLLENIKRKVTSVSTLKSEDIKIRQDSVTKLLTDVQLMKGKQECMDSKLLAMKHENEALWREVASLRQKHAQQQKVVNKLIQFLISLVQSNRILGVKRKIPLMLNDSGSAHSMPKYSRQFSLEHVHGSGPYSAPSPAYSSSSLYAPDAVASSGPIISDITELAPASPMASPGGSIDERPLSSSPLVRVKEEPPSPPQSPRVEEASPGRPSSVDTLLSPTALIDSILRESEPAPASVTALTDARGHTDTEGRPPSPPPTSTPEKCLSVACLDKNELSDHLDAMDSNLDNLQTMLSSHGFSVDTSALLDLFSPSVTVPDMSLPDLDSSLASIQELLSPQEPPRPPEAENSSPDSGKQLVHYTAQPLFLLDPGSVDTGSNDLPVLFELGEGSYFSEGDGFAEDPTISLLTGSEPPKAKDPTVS
Summary of the method: as §1

SPIC = target: T8, SPIC (Homo sapiens, UniProt Q8N5J4 1-248); settings: protein: recombinant; tags: N-terminal GST; dsDNA, one strand shown
T8 sequence: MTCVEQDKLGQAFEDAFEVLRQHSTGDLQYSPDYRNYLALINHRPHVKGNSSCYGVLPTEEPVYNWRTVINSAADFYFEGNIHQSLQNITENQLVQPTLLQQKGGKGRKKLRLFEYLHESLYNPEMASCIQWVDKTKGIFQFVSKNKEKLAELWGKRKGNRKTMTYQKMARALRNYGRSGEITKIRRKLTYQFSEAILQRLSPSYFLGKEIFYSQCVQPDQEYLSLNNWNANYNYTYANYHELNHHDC
Summary of the method: as §1

ELF4 = ELF4 (Homo sapiens, UniProt Q99607 1-663); settings: protein: recombinant; tags: N-terminal GST; dsDNA, one strand shown
Chain of ELF4 (Q99607 whole entry): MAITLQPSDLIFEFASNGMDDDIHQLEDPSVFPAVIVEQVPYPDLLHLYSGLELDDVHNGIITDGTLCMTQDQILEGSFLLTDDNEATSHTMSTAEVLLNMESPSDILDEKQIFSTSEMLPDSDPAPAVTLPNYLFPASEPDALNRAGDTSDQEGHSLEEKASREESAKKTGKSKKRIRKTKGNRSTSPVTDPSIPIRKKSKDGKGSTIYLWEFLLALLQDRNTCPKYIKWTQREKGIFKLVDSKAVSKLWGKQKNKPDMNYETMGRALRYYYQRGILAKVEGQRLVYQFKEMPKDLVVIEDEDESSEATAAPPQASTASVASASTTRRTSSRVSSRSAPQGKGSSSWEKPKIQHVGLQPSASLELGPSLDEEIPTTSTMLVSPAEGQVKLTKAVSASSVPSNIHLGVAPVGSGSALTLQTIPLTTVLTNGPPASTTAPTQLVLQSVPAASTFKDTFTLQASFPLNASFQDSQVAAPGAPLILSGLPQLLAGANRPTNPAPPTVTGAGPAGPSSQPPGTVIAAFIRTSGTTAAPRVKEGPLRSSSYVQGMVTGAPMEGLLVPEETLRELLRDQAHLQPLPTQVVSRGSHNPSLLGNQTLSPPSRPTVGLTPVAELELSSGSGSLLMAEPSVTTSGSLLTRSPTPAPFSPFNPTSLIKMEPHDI
Summary of the method: as §1

ELK4 = target: T9, ELK4 (Homo sapiens, UniProt P28324-2 1-405); settings: protein: recombinant; tags: N-terminal GST; dsDNA, one strand shown
T9 sequence: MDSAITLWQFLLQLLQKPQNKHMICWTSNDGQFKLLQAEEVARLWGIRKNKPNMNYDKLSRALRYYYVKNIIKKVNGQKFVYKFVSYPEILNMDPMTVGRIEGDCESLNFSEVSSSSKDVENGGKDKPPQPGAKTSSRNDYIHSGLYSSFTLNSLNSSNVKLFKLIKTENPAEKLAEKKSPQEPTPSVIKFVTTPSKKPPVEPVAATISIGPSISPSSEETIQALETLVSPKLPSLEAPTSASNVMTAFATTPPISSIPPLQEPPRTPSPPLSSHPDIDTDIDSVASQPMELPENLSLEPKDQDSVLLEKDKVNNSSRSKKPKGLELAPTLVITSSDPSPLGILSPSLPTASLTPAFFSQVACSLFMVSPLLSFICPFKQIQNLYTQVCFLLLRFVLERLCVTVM
Summary of the method: as §1

ETV2 = target: T10, ETV2 (Homo sapiens, UniProt O00321 1-342); settings: protein: recombinant; tags: N-terminal GST; dsDNA, one strand shown
T10 sequence: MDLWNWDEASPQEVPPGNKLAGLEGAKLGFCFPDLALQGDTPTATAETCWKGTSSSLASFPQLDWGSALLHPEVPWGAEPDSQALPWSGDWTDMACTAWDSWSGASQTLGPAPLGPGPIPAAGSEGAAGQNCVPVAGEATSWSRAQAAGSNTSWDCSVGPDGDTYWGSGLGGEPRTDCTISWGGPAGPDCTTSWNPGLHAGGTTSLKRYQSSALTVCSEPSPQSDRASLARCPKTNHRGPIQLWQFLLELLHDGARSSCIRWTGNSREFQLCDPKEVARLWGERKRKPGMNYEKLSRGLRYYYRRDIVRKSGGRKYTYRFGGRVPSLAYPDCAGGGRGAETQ
Summary of the method: as §1

ELF3 = target: T11, ELF3 (Homo sapiens, UniProt P78545 1-371); settings: protein: recombinant; tags: N-terminal GST; dsDNA, one strand shown
T11 sequence: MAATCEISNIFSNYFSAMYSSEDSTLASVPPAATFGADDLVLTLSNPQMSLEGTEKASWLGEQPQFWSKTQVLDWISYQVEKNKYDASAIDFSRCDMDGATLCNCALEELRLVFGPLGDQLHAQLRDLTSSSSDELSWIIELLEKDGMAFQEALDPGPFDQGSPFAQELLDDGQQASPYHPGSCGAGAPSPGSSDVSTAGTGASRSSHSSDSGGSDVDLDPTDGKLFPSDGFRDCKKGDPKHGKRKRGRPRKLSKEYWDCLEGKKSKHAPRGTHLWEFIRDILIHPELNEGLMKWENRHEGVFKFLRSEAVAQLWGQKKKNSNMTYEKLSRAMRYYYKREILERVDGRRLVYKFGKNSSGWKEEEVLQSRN
Summary of the method: as §1

CRX = CRX (Homo sapiens, UniProt O43186 1-299); settings: protein: recombinant; tags: N-terminal GST; dsDNA, one strand shown
Chain of CRX (O43186 whole entry): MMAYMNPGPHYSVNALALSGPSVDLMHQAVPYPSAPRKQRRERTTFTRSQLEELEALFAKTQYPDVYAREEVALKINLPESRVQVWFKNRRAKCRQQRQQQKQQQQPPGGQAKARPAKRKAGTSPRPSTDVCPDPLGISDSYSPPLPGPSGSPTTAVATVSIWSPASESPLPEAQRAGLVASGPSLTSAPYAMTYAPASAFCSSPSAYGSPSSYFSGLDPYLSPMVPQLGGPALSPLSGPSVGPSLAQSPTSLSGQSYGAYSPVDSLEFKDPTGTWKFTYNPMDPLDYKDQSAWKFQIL
Summary of the method: as §1

ETV1 = ETV1 (Homo sapiens, UniProt P50549 1-477); settings: protein: recombinant; tags: N-terminal GST; dsDNA, one strand shown
Chain of ETV1 (P50549 whole entry): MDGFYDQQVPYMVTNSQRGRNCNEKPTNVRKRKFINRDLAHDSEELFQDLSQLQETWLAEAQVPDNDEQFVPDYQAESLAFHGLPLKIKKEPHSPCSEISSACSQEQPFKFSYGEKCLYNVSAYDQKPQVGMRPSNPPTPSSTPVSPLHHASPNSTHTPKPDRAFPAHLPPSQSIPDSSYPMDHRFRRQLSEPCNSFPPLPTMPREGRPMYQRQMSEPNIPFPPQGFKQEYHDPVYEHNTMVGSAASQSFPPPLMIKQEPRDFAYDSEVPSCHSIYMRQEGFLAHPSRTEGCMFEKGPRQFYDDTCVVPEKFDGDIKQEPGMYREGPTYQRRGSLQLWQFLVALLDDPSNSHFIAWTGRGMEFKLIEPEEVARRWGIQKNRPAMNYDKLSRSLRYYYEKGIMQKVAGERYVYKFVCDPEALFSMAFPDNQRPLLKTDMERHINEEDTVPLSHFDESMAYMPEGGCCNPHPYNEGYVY
Summary of the method: as §1

Sequence: TCTCCC
- binding signal (FLI1): 1.66 fold enrichment (6-mer frequency, TF over GST control)
- binding signal (ELK1): 1.68 fold enrichment (6-mer frequency, TF over GST control)
- binding signal (GABPA): 1.74 fold enrichment (6-mer frequency, TF over GST control)
- binding signal (ERG): 1.54 fold enrichment (6-mer frequency, TF over GST control)
- binding signal (ELF1): 1.63 fold enrichment (6-mer frequency, TF over GST control)
- binding signal (EHF): 1.73 fold enrichment (6-mer frequency, TF over GST control)
- binding signal (SPI1): 1.47 fold enrichment (6-mer frequency, TF over GST control)
- binding signal (SPIB): 1.71 fold enrichment (6-mer frequency, TF over GST control)
- binding signal (ELK3): 1.75 fold enrichment (6-mer frequency, TF over GST control)
- binding signal (FEV): 1.7 fold enrichment (6-mer frequency, TF over GST control)
- binding signal (ETV5): 1.64 fold enrichment (6-mer frequency, TF over GST control)
- binding signal (HSF1): 1.65 fold enrichment (6-mer frequency, TF over GST control)
- binding signal (SPIC): 1.51 fold enrichment (6-mer frequency, TF over GST control)
- binding signal (ELF4): 1.78 fold enrichment (6-mer frequency, TF over GST control)
- binding signal (ELK4): 1.63 fold enrichment (6-mer frequency, TF over GST control)
- binding signal (ETV2): 1.54 fold enrichment (6-mer frequency, TF over GST control)
- binding signal (ELF3): 1.78 fold enrichment (6-mer frequency, TF over GST control)
- binding signal (CRX): 1.7 fold enrichment (6-mer frequency, TF over GST control)
- binding signal (ETV1): 1.78 fold enrichment (6-mer frequency, TF over GST control)
